# From PubChem BioAssay (Tox21)
# Where “and” joins values, the source holds several entries; their conditions need not be identical. Identical values can stand only once. Results filed as inconclusive are left out. Values without a mark were called inactive. Calls of active or inactive are those of the source. Calls follow the shape of the full dose curve.
# Assay: qHTS assay for small molecule agonists of the p53 signaling pathway (AID 651631); also: nearly all actives have a fitted effect of over 15% in size
# Conditions: HCT-116 p53RE-bla reporter, beta-lactamase FRET ratio, 16 h; series mostly up to 73.3 µM; activation: at the top concentration
# Text: U.S. Tox21 Program National Center for Advancing Translational Sciences [NCATS] NIH Chemical Genomics Center [NCGC] U.S. Environmental Protection Agency [EPA] National Institutes of Environmental Health Sciences [NIEHS] National Toxicology Program [NTP] U.S. Food and Drug Administration [FDA] Tox21 Assay Overview: p53, a tumor suppressor protein, is activated following cellular insult, including DNA damage and other cellular stresses. The activation of p53 regulates cell fate by inducing DNA repair, cell cycle arrest, apoptosis, or cellular senescence. The activation of p53, therefore, is a good indicator of DNA damage and other cellular stresses. The CellSensor p53RE-bla HCT-116 cell line (Invitrogen) contains a stably integrated beta-lactamase reporter gene under control of the p53 response elements. The activation of the reporter gene under culture conditions can be detected by fluorescence intensity. This cell line was used to screen the Tox21 compound library in a 1536-well plate format and to identify agonists that activate the p53 signaling pathway.
# Tox21 Assay Protocol Summary: The p53RE-bla cells were dispensed at 4,000 cells/5 ul/well in 1536-well black wall/clear bottom plates using a Multidrop dispenser. After the assay plates were incubated at a 37 C/5% CO2 incubator for 5 hours, 23 nL of compounds dissolved in DMSO, positive controls or DMSO only was transferred to the assay plate by a pin tool. The plates were incubated at 37 C for 16 hours. After 1 uL of LiveBLAzerTM B/G FRET substrate was added using a Flying Reagent Dispenser, the plates were incubated at room temperature for 2 hours, and fluorescence intensity was measured by an Envision plate reader.
# % is scaled to controls: 0 for no effect and ±100 for the full control effect; potency is read from the fitted curve at half-maximal effect.
Structure (SMILES),activation,Potency
CCCCCN=C(N)N/N=C/c1c[nH]c2ccc(OC)cc12,-1.59%,
C=CC[N@@+]12CC[C@@]34c5ccccc5N5/C=C6/[C@H]7C[C@H]8[C@@]9(CC[N@@+]8(CC=C)C/C7=C/CO)c7ccccc7N(/C=C(/[C@@H](C[C@@H]31)/C(=C\CO)C2)[C@H]54)[C@@H]69,-2.69% [at 34.7 µM],
CCOc1ccc(NC(=S)Nc2ccc(OCC)cc2)cc1,2.21%,
CO/N=C(\C(=O)N[C@@H]1C(=O)N2C(C(=O)O)=C(C[N+]3(C)CCCC3)CS[C@H]12)c1csc(N)n1,-2.2%,
O=C(Cn1cnnn1)N[C@@H]1C(=O)N2C(C(=O)O)=C(CSc3nncs3)CS[C@H]12,,inactive
NS(=O)(=O)c1cc(Cl)c(Cl)c(S(N)(=O)=O)c1,6.01% [at 34.7 µM],
CC1(C)CCC(NC(=O)[C@@H](N)CCC(=O)O)CC1,2.05%,
CCCCCCCCCCCCCCCC(=O)OC[C@H](COP(=O)([O-])OCC[N+](C)(C)C)OC(=O)CCCCCCCCCCCCCCC,1.57%,
NC(N)=NCc1cccc(I)c1,3.34%,
CC(=O)OCC(=O)[C@@]1(O)CC[C@H]2[C@@H]3C[C@H](C)C4=CC(=O)C=C[C@]4(C)[C@H]3[C@@H](O)C[C@@]21C,-3.9%,
CN=C(N)NCCC[C@H](N)C(=O)O,,inactive
Cc1cc(CC(C)CC(C)(C)C)n(O)c(=O)c1 (stereo not given) (tested in a mixture with another compound),,9.44 µM (active)
O=C1OC(O)C(C(Cl)Cl)=C1Cl (stereo not given),,14.1 µM (active)
NCC[C@H](O)C(=O)N[C@@H]1C[C@H](N)[C@@H](O[C@H]2O[C@H](CN)CC[C@H]2N)[C@H](O)[C@H]1O[C@H]1O[C@H](CO)[C@@H](O)[C@H](N)[C@H]1O,-1.29%,
CC12CCC(C1)C(C)(C)C2=O (stereo not given),2.17%,
CCc1cn([C@H]2C[C@H](O)[C@@H](CO)O2)c(=O)[nH]c1=O,2.8%,
CC(C)(Oc1ccc(C2CCCc3ccccc32)cc1)C(=O)O (stereo not given),-3.73%,
CS(=O)(=O)c1ccc([C@@H](O)[C@@H](COC(=O)CN)NC(=O)C(Cl)Cl)cc1,3.84%,
N#Cc1c(N(CC(=O)O)CC(=O)O)sc(C(=O)O)c1CC(=O)O,0.312%,
O=C1C2CC3CC1CC(O)(C3)C2,-2.12%,

Structure (SMILES),activation,Potency
CC1(C)S[C@@H]2[C@H](NC(=O)[C@H](N)c3ccc(O)cc3)C(=O)N2[C@H]1C(=O)O,,inactive
O=C1c2c(O)cccc2[C@H]([C@@H]2O[C@H](CO)[C@@H](O)[C@H](O)[C@H]2O)c2cc(CO)cc(O)c21,,inactive
O=P(O)(O)OP(=O)(O)OP(=O)(O)O,-1.95%,
O=C(O)c1cc2cc(Cc3cccnc3)ccc2o1,3.55%,
CN[C@H](CC(C)C)C(=O)N[C@H]1C(=O)N[C@@H](CC(N)=O)C(=O)N[C@H]2C(=O)N[C@H]3C(=O)N[C@H](C(=O)N[C@@H](C(=O)O)c4cc(O)cc(O)c4-c4cc3ccc4O)[C@H](O)c3ccc(c(Cl)c3)Oc3cc2cc(c3O[C@@H]2O[C@H](CO)[C@@H](O)[C@H](O)[C@H]2O[C@H]2C[C@](C)(N)C(O)[C@H](C)O2)Oc2ccc(cc2Cl)[C@H]1O (stereo not given in full),,inactive
O=C(O)c1cc(O)c2c(c1)[C@H]([C@H]1c3cc(C(=O)O)cc(O)c3C(=O)c3c(O[C@@H]4O[C@H](CO)[C@@H](O)[C@H](O)[C@H]4O)cccc31)c1cccc(O[C@@H]3O[C@H](CO)[C@@H](O)[C@H](O)[C@H]3O)c1C2=O,3.42%,
CC(CNC(=O)c1cccnc1)NC(=O)c1cccnc1 (stereo not given),-1.81%,
CC1CCCCN1CCCOC(=O)c1ccccc1 (stereo not given),-1.95%,
Cc1c(N)nc([C@H](CC(N)=O)NC[C@H](N)C(N)=O)nc1C(=O)N[C@H](C(=O)N[C@H](C)[C@@H](O)[C@H](C)C(=O)N[C@H](C(=O)NCCc1nc(-c2nc(C(=O)NCCCCN=C(N)N)cs2)cs1)[C@@H](C)O)[C@@H](O[C@@H]1O[C@@H](CO)[C@@H](O)[C@H](O)[C@@H]1O[C@H]1O[C@H](CO)[C@@H](O)[C@H](OC(N)=O)[C@@H]1O)c1cnc[nH]1,,841 nM (active) and 66.8 nM (active)
CO/N=C(\C(=O)N[C@@H]1C(=O)N2C(C(=O)O)=C(COC(C)=O)CS[C@H]12)c1csc(N)n1 (stereo in doubt),4.32%,
CC[C@@H](C)[C@H](N)C(=O)O,-2.79%,
CO/N=C(\C(=O)N[C@@H]1C(=O)N2C(C(=O)O)=C(CSc3cnns3)CS[C@H]12)c1csc(N)n1,-2.23%,
OCCCNc1ccccc1,-2.24%,
CC(C)NCC1CCc2cc(CO)c([N+](=O)[O-])cc2N1 (stereo not given),-3.61% [at 34.7 µM],
CC(C)C[C@@H](NC(=O)[C@@H](O)[C@H](N)Cc1ccccc1)C(=O)O,3.97%,
CC[N+](CC)(CC)CCC(O)(c1ccccc1)C1CCCCC1 (stereo not given),-1.14% [at 34.7 µM],
Oc1ccc(Cl)c2c1CCC2,2.19%,
CC(C)Cc1ccc([C@H](C)C(=O)O)cc1,-2.55%,
COc1ccc(/C=C/C(=O)O)cc1,4.36%,
O=C(CCCN1CCN2CCCC2C1)c1ccc(F)cc1 (stereo not given),-1.56%,
